# From the supplement of paper PMC8728848
# This excerpt belongs to a sample that is enriched for the strongest signals.
# B1: LKPARMA (Neurospora crassa) (protein)
# chain: MSFHVTAEDARRIEVRDNRTILFARLRREDGEWNDASYELDQIIGNNDGHFQWGGGQNFTETAEDIRFHPKEGAAEQPILRARLRDCNGEFHDRDVNLTEIVENVNGEFQAKF
# B2: PP2A1 (Arabidopsis thaliana) (protein)
# chain: MFRNQDSKYLIPVQKEAPPVTTLPMKASTVKSPHNCEAILRDADPPISLSSVNLSEQLRSGVFLKPKKQIKYWVDERNSNCFMLFAKNLSITWSDDVNYWTWFTEKESPNENVEAVGLKNVCWLDITGKFDTRNLTPGIVYEVVFKVKLEDPAYGWDTPVNLKLVLPNGKEKPQEKKVSLRELPRYKWVDVRVGEFVPEKSAAGEITFSMYEHAAGVWKKGLSLKGVAIRPKQHHHHHH
# Assays:
# Experiment in all cases: glycan array binding signal (z-score within array); higher = stronger binding
# Settings in all cases: glycan notation: IUPAC condensed, linker removed
# Fuc(a1-2)Gal(b1-3)GlcNAc = target: Fuc(a1-2)Gal(b1-3)GlcNAc
# Outline: (§1)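 Glycan array binding is given as a within-array Z-score, which can be read as non-binding when negative. The arrays, 3228 of them, came from the Consortium for Functional Glycomics database and were retained only where the protein sequence was available. Z-scores were averaged across arrays of the same protein sequence at different concentrations or buffers and across linkers.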
# [1] = target: Fuc(a1-3)[Gal(b1-4)]GlcNAc(b1-4)Gal(b1-4)[Fuc(a1-3)]GlcNAc
# Outline: as §1
# [2] = target: Gal(b1-3)GlcNAc(b1-3)Gal(b1-4)Glc
# Outline: as §1
# [3] = target: Gal(b1-3)GlcNAc(b1-3)Gal(b1-4)GlcNAc
# Outline: as §1
# [4] = target: Gal(b1-3)[Fuc(a1-4)]GlcNAc
# Outline: as §1
# [5] = target: Gal(b1-3)[Neu5Ac(a2-6)]GalNAc
# Outline: as §1
# [6] = target: Gal(b1-3)[Neu5Ac(a2-6)]GlcNAc(b1-6)Gal(b1-4)Glc
# Outline: as §1
# [7] = target: Gal(b1-3)[Neu5Ac(b2-6)]GalNAc
# Outline: as §1
# [8] = target: Gal(b1-4)GalNAc(a1-3)[Fuc(a1-2)]Gal(b1-4)GlcNAc
# Outline: as §1
# [9] = target: Gal(b1-4)GlcNAc(b1-6)Gal(b1-4)GlcNAc(b1-6)GalNAc
# Outline: as §1
# Gal6S(b1-4)Glc = target: Gal6S(b1-4)Glc
# Outline: as §1
# Glc(a1-6)Glc(a1-6)Glc = target: Glc(a1-6)Glc(a1-6)Glc
# Outline: as §1
# Glc(b1-6)Glc = target: Glc(b1-6)Glc
# Outline: as §1
# [10] = target: GlcNAc(b1-2)Man(a1-3)[GlcNAc(b1-2)Man(a1-6)]Man(b1-4)GlcNAc(b1-4)GlcNAc
# Outline: as §1
# [11] = target: Neu5Ac(a2-3)Gal(b1-4)GlcNAc(b1-3)Gal(b1-4)GlcNAc
# Outline: as §1
# [12] = target: Neu5Ac(a2-3)Gal(b1-4)[Fuc(a1-3)]GlcNAc(b1-3)Gal(b1-4)[Fuc(a1-3)]GlcNAc(b1-3)Gal(b1-4)[Fuc(a1-3)]GlcNAc
# Outline: as §1
# [13] = target: Neu5Ac(a2-6)GalNAc(b1-4)GlcNAc
# Outline: as §1
# [14] = target: Neu5Ac(a2-8)Neu5Ac(a2-8)Neu5Ac(a2-8)Neu5Ac(a2-3)[GalNAc(b1-4)]Gal(b1-4)Glc
# Outline: as §1
# [15] = target: Fuc(a1-2)Gal(b1-4)GlcNAc(b1-3)Gal(b1-4)GlcNAc
# Outline: as §1
# [16] = target: Fuc(a1-2)[Gal(a1-3)]Gal(b1-4)Glc
# Outline: as §1
# [17] = target: Fuc(a1-2)[GalNAc(a1-3)]Gal(b1-4)GlcNAc(b1-3)Gal(b1-4)GlcNAc
# Outline: as §1
# [18] = target: Fuc(a1-2)[GalNAc(a1-4)]Gal(b1-4)GlcNAc
# Outline: as §1
# Gal(a1-2)Gal = target: Gal(a1-2)Gal
# Outline: as §1
# [19] = target: Gal(a1-3)Gal(b1-4)[Fuc(a1-3)]GlcNAc(b1-2)Man(a1-3)[Gal(a1-3)Gal(b1-4)[Fuc(a1-3)]GlcNAc(b1-2)Man(a1-6)]Man(b1-4)GlcNAc(b1-4)GlcNAc
# Outline: as §1
# [20] = target: Gal(b1-3)[Fuc(a1-4)]GlcNAc(b1-2)Man(a1-3)[Gal(b1-3)[Fuc(a1-4)]GlcNAc(b1-2)Man(a1-6)]Man(b1-4)GlcNAc(b1-4)[Fuc(a1-6)]GlcNAc
# Outline: as §1
# Gal(b1-4)Glc6S = target: Gal(b1-4)Glc6S
# Outline: as §1
# [21] = target: Gal(b1-4)GlcNAc(b1-2)Man(a1-3)[Man(a1-6)]Man(b1-4)GlcNAc(b1-4)GlcNAc
# Outline: as §1
# [22] = target: Gal(b1-4)GlcNAc(b1-2)Man(a1-6)Man(b1-4)GlcNAc(b1-4)GlcNAc
# Outline: as §1
# [23] = target: Gal(b1-4)GlcNAc(b1-3)Gal(b1-4)GlcNAc(b1-3)Gal(b1-4)GlcNAc
# Outline: as §1
# Gal3S(b1-4)Glc6S = target: Gal3S(b1-4)Glc6S
# Outline: as §1
# Gal3S(b1-4)GlcNAc6S = target: Gal3S(b1-4)GlcNAc6S
# Outline: as §1
# GalNAc(a1-3)GalNAc = target: GalNAc(a1-3)GalNAc
# Outline: as §1
# GalNAc(b1-3)Gal = target: GalNAc(b1-3)Gal
# Outline: as §1
# GalNAc(b1-3)GalNAc = target: GalNAc(b1-3)GalNAc
# Outline: as §1
# [24] = target: GlcNAc(b1-3)Gal(b1-4)GlcNAc(b1-3)Gal(b1-4)GlcNAc
# Outline: as §1
# [25] = target: GlcNAc(b1-4)GlcNAc(b1-4)GlcNAc
# Outline: as §1
# [26] = target: Man(a1-2)Man(a1-2)Man(a1-6)[Man(a1-3)]Man
# Outline: as §1
# [27] = target: Man(a1-2)Man(a1-3)[Man(a1-2)Man(a1-6)]Man
# Outline: as §1
# [28] = target: Man(a1-2)Man(a1-3)[Man(a1-6)]Man(a1-6)[Man(a1-2)Man(a1-3)]Man(b1-4)GlcNAc(b1-4)GlcNAc
# Outline: as §1
# [29] = target: Man(a1-2)Man(a1-6)[Man(a1-3)]Man(a1-6)[Man(a1-2)Man(a1-2)Man(a1-3)]Man(b1-4)GlcNAc(b1-4)GlcNAc
# Outline: as §1
# [30] = target: Man(a1-3)[Man(a1-6)]Man(a1-6)[Man(a1-2)Man(a1-3)]Man(b1-4)GlcNAc(b1-4)GlcNAc
# Outline: as §1
# [31] = target: Man(a1-3)[Man(a1-6)]Man(a1-6)[Man(a1-3)]Man(b1-4)GlcNAc(b1-4)GlcNAc
# Outline: as §1
# [32] = target: Man(a1-3)[Man(a1-6)]Man(b1-4)GlcNAc(b1-4)GlcNAc
# Outline: as §1
# [33] = target: Neu5Ac(a2-3)Gal(b1-3)[Fuc(a1-4)]GlcNAc(b1-3)Gal(b1-3)[Fuc(a1-4)]GlcNAc
# Outline: as §1
# [34] = target: Neu5Ac(a2-3)Gal(b1-3)[Neu5Ac(a2-6)]GalNAc
# Outline: as §1
# [35] = target: Neu5Ac(a2-3)Gal(b1-4)[Fuc(a1-3)]GlcNAc(b1-6)[Gal(b1-3)]GalNAc
# Outline: as §1
# [36] = target: Neu5Ac(a2-3)Gal(b1-4)[Fuc(a1-3)]GlcNAc(b1-6)[Neu5Ac(a2-3)Gal(b1-3)]GalNAc
# Outline: as §1
# [37] = target: Neu5Ac(a2-3)Gal6S(b1-4)GlcNAc
# Outline: as §1
# [38] = target: Neu5Ac(a2-8)Neu5Ac(a2-3)[GalNAc(b1-4)]Gal(b1-4)Glc
# Outline: as §1
# [39] = target: Neu5Ac(a2-8)Neu5Ac(a2-8)Neu5Ac(a2-3)Gal(b1-4)Glc
# Outline: as §1
binder,measurement,setting,value
B1,glycan array binding signal (z-score),Fuc(a1-2)Gal(b1-3)GlcNAc,-0.25
same,glycan array binding signal (z-score),[1],-0.077
same,glycan array binding signal (z-score),[2],4.93
same,glycan array binding signal (z-score),[3],-0.249
same,glycan array binding signal (z-score),[4],-0.251
same,glycan array binding signal (z-score),[5],-0.234
same,glycan array binding signal (z-score),[6],5.09
same,glycan array binding signal (z-score),[7],-0.251
same,glycan array binding signal (z-score),[8],-0.149
same,glycan array binding signal (z-score),[9],-0.252
same,glycan array binding signal (z-score),Gal6S(b1-4)Glc,-0.252
same,glycan array binding signal (z-score),Glc(a1-6)Glc(a1-6)Glc,7.12
same,glycan array binding signal (z-score),Glc(b1-6)Glc,6.76
same,glycan array binding signal (z-score),[10],-0.251
same,glycan array binding signal (z-score),[11],-0.235
same,glycan array binding signal (z-score),[12],-0.212
same,glycan array binding signal (z-score),[13],-0.252
same,glycan array binding signal (z-score),[14],-0.248
B2,glycan array binding signal (z-score),Fuc(a1-2)Gal(b1-3)GlcNAc,-0.319
same,glycan array binding signal (z-score),[15],-0.347
same,glycan array binding signal (z-score),[16],-0.572
same,glycan array binding signal (z-score),[17],-0.018
same,glycan array binding signal (z-score),[18],-0.398
same,glycan array binding signal (z-score),Gal(a1-2)Gal,-0.291
same,glycan array binding signal (z-score),[19],-0.011
same,glycan array binding signal (z-score),[20],1.34
same,glycan array binding signal (z-score),[8],-0.498
same,glycan array binding signal (z-score),Gal(b1-4)Glc6S,0.116
same,glycan array binding signal (z-score),[21],2.93
same,glycan array binding signal (z-score),[22],0.362
same,glycan array binding signal (z-score),[23],-0.223
same,glycan array binding signal (z-score),[9],0.051
same,glycan array binding signal (z-score),Gal3S(b1-4)Glc6S,0.405
same,glycan array binding signal (z-score),Gal3S(b1-4)GlcNAc6S,0.165
same,glycan array binding signal (z-score),GalNAc(a1-3)GalNAc,-0.698
same,glycan array binding signal (z-score),GalNAc(b1-3)Gal,-0.293
same,glycan array binding signal (z-score),GalNAc(b1-3)GalNAc,-0.497
same,glycan array binding signal (z-score),[24],-0.708
same,glycan array binding signal (z-score),[25],2.52
same,glycan array binding signal (z-score),[26],0.03
same,glycan array binding signal (z-score),[27],0.174
same,glycan array binding signal (z-score),[28],3.07
same,glycan array binding signal (z-score),[29],2.69
same,glycan array binding signal (z-score),[30],2.97
same,glycan array binding signal (z-score),[31],3.55
same,glycan array binding signal (z-score),[32],2.85
same,glycan array binding signal (z-score),[33],0.594
same,glycan array binding signal (z-score),[34],0.432
same,glycan array binding signal (z-score),[35],-0.268
same,glycan array binding signal (z-score),[36],-0.091
same,glycan array binding signal (z-score),[37],0.07
same,glycan array binding signal (z-score),[38],0.265
same,glycan array binding signal (z-score),[39],0.006
